The panel holds about 83,000 compounds, 20% with a hit somewhere; the sample as a whole holds those more often.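 Single-concentration screen, 48 h exposure, 96-well plates. Endpoint: percent growth. Below 10 = active.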 The source made the active and inactive calls.
What was measured:
Experiment in all cases: NCI-60 one-dose screen, 48 h (100 = growth as untreated, 0 = no growth, -100 = all killed)
Conditions in all cases: 10 µM unless noted
[1] = system: DU-145 prostate
[2] = system: K-562 leukemia
[3] = system: MALME-3M melanoma
[4] = system: MDA-MB-231 breast
[5] = system: SF-268 CNS
[6] = system: SF-295 CNS
[7] = system: SF-539 CNS
[8] = system: UACC-257 melanoma
[9] = system: M14 melanoma

Measured: growth

CN1CCN(c2ccc(NC3=C(Cl)C(=O)c4ncccc4C3=O)cc2C#N)CC1
inactive: [1] 86.9% | [5] 85.3% | [6] 115% | [7] 91.6% | [9] 54%
active: [2] 2.83% | [3] -69.4% | [4] -4.9% | [8] -46.5%

C=Cc1cc[n+](CCCCCCCCCCCC)cc1
inactive: [1] 105% | [2] 93.8% | [3] 111% | [4] 99.9% | [5] 99.7% | [6] 106% | [7] 104% | [8] 111% | [9] 102%

Cc1cc(C)c(C=O)c(C)c1
inactive: [1] 117% | [2] 100% | [3] 114% | [4] 112% | [5] 104% | [6] 101% | [7] 106% | [8] 74.5% | [9] 84.3%

CCCCCCCCCCCCCCCC(=O)OC[C@@]1(O)C[C@@]23CC[C@@H]4C(C)(C)[C@H](O)CC[C@@]4(C)[C@@H]2CC[C@H]1C3
active: [9] -30.4%
inactive: [1] 108% | [2] 98% | [3] 114% | [4] 110% | [5] 101% | [6] 112% | [7] 97.8% | [8] 110%

COc1cc2nc(-c3ccc(-c4nn[nH]n4)cc3)[nH]c(=O)c2cc1OC
inactive: [1] 114% | [2] 109% | [3] 215% | [4] 119% | [5] 99.9% | [6] 122% | [7] 99.5% | [8] 122% | [9] 102%

COC(=O)Nc1nc2ccc(C(=O)c3cccc(I)c3)cc2[nH]1
active: [1] 5.95% | [2] 6.18% | [4] -3.99% | [7] -25.8% | [9] 1.39%
inactive: [3] 31.3% | [5] 22.4% | [6] 12% | [8] 61.4%

c1ccc(N2N=C(c3cccc(Nc4ccncc4)c3)CC2c2ccc3c(c2)OCO3)cc1 (stereo unspecified)
active: [2] 4.94% | [3] -22.6% | [6] -17.1% | [7] 9.86%
inactive: [1] 16.4% | [4] 37.7% | [5] 29.9% | [8] 27.2% | [9] 93.1%

COc1ccc(C(O)c2cc3c(N)c(C(=O)Nc4ccc(Br)cc4)sc3nc2C)cc1 (stereo unspecified)
inactive: [3] 24.8% | [4] 54.1% | [5] 45.4% | [6] 21.6% | [7] 27.2% | [8] 32.3%
active: [1] -4.27% | [2] 3.49% | [9] 3.91%

COc1ccc(C(=O)c2cc3c(N)c(C(=O)Nc4cccc(Br)c4C)sc3nc2C)cc1
inactive: [3] 51.8% | [4] 13% | [5] 22.9% | [6] 22.2% | [8] 59%
active: [1] 8.9% | [2] 5.28% | [7] -15.3% | [9] 7.09%

N/C(=N\N=C\c1cc2ccccc2[nH]1)N/N=C/c1cc2ccccc2[nH]1
inactive: [1] 112% | [2] 61.6% | [3] 87.9% | [4] 99.9% | [5] 103% | [6] 111% | [7] 104% | [8] 107% | [9] 99.4%

COc1cc(C2CC(c3cccc(Nc4ccncc4)c3)=NN2c2ccccc2)cc(OC)c1OC (stereo unspecified)
inactive: [1] 45.4% | [4] 63.4% | [5] 64.7% | [6] 58.6% | [7] 76.9% | [9] 58.9%
active: [2] 0.38% | [3] -77.7% | [8] -13.8%

CCN(CC)CCSCCCNc1c(C)cnc2cc(Cl)ccc12
inactive: [1] 88.2% | [3] 87% | [4] 61.9% | [5] 81% | [6] 90.5% | [7] 71% | [8] 113% | [9] 89.5%
active: [2] 5.33%

O=C(Nc1ccc(F)cc1)c1c(NC(=O)C(F)(F)F)sc2c1CCCCC2
inactive: [1] 16.9%
active: [2] 6.57% | [3] -21.1% | [4] -20.4% | [5] 4.27% | [6] -42.4% | [7] -0.67% | [8] -23.9% | [9] -3.37%

COc1ccc(NC(=O)c2sc3nc(C)c(C(=O)c4ccc(OC)cc4)cc3c2N)cc1
inactive: [1] 65.4% | [2] 23.3% | [3] 37.9% | [4] 60.2% | [5] 61.8% | [6] 44.3% | [7] 51% | [8] 55.8% | [9] 32.8%

COc1ccc(C(=O)c2cc3c(N)c(C(=O)Nc4cccc(Cl)c4)sc3nc2C)cc1
active: [2] 6.91% | [7] -15.5%
inactive: [1] 18% | [3] 51.2% | [4] 28.4% | [5] 44.7% | [6] 31.3% | [8] 71.4% | [9] 17.9%

O=C(CN1CCOCC1)Nc1ccc2ncnc(Nc3ccc(OCc4cccc(F)c4)c(Cl)c3)c2c1
inactive: [1] 50.5% | [2] 43.9% | [3] 83.7% | [4] 71% | [5] 68.7% | [6] 73.9% | [7] 75.3% | [8] 87.9% | [9] 68.5%

CC[C@@]12C=CCN3CC[C@]4(c5cc(NC(=O)COc6cc(OCC(=O)Nc7cc8c(cc7OC)N(C)[C@H]7[C@@](O)(C(=O)OC)[C@H](OC(C)=O)[C@]9(CC)C=CCN%10CC[C@]87[C@@H]%109)cc7oc(-c8ccccc8)cc(=O)c67)c(OC)cc5N(C)[C@@H]4[C@](O)(C(=O)OC)[C@H]1OC(C)=O)[C@H]32
inactive: [1] 30.3% | [2] 45.6% | [3] 111% | [6] 71.3% | [7] 89.3% | [8] 103% | [9] 50.4%
active: [4] 4.69% | [5] -1.19%

CN(C)C(=O)OCc1nc2c(N3CCOCC3)nc(-c3ccccc3)nc2n1C
active: [1] -74.4% | [2] 5.32% | [3] -92.8% | [4] -86.5% | [5] -59.9% | [7] -98.3% | [8] -65.4% | [9] -54.5%
inactive: [6] 29.9%

CCCCCCCCCCN=C(N)N=C(N)N
inactive: [1] 79.1% | [2] 21.3% | [3] 30.4% | [4] 38.8% | [5] 33.1% | [6] 42.8% | [7] 58.5% | [8] 48.5% | [9] 48.2%

COc1ccc(Cn2nc(-c3cc(OC)c(OC)c(OC)c3)c3c2CCc2cnoc2-3)cc1OC
inactive: [1] 76.1% | [2] 18.9% | [3] 78% | [4] 52.7% | [5] 68% | [6] 47.6% | [7] 37.7% | [8] 75.8% | [9] 61.7%

NS(=O)(=O)c1cccc(NC(=O)C(=O)C2C(=O)Nc3ccccc32)c1 (stereo unspecified)
inactive: [1] 107% | [2] 109% | [3] 102% | [4] 95.7% | [5] 105% | [6] 94.2% | [7] 101% | [8] 100% | [9] 99.1%

COc1ccc(-c2nc(SC(C)C)nc(NNC(N)=O)c2C#N)cc1
inactive: [1] 94.2% | [2] 25.7% | [3] 81.2% | [4] 78.8% | [5] 84.9% | [6] 88.7% | [7] 85.1% | [8] 99.8% | [9] 99.6%

O=C1NC(=S)NC(=O)C1=Cc1cccc(C=C2C(=O)NC(=S)NC2=O)c1
active: [9] -58.6%
inactive: [1] 110% | [2] 102% | [3] 109% | [4] 108% | [5] 103% | [6] 108% | [7] 99.9% | [8] 102%

Cc1ccc(-c2c(Br)c(OC(=O)CO[C@@H]3C[C@H](C)CC[C@H]3C(C)C)c(-c3ccc(C)cc3C)c(Br)c2OC(=O)CO[C@H]2C[C@@H](C)CC[C@@H]2C(C)C)c(C)c1
inactive: [1] 106% | [2] 110% | [3] 106% | [4] 96.1% | [5] 100% | [6] 96.2% | [7] 101% | [8] 98.8% | [9] 91.5%

Cc1c2c(cc[n+]1Cc1ccc(F)cc1)c1ccc(OCc3cccc(F)c3)cc1n2Cc1cccc(F)c1
active: [1] -90.8% | [2] -15.8% | [3] -79.6% | [4] -87.7% | [5] -94.2% | [6] -68.5% | [7] -65.4% | [8] -86% | [9] -82.1%

COc1c(Cl)cc(Cl)c2ccc(C=C3C(=O)NC(=S)NC3=O)nc12
inactive: [1] 115% | [2] 102% | [3] 106% | [4] 113% | [5] 99.8% | [6] 102% | [7] 101% | [8] 102%
active: [9] -56.2%

FC(F)(F)Oc1cccc(-c2cc(NCCCCCCNc3cc(-c4cccc(OC(F)(F)F)c4)nc4ccc(N5CCCC5)cc34)c3cc(N4CCCC4)ccc3n2)c1
active: [1] -5.9% | [2] -48.7% | [3] -96.2% | [4] -91.5% | [5] -65.5% | [7] 8.48% | [8] -9.02% | [9] -84%
inactive: [6] 34.1%

NC(=O)c1cccc(-c2cc(C(N)=O)ccc2Cl)c1
inactive: [1] 27.1% | [3] 46.4% | [4] 47.4% | [5] 45.3% | [6] 25% | [8] 47.8% | [9] 16.1%
active: [2] 8.24% | [7] -21%

Brc1ccc(C2CC(c3cccc(Nc4ccncc4)c3)=NN2c2ccccc2)cc1 (stereo unspecified)
inactive: [1] 88.7% | [3] 66.7% | [4] 84.4% | [5] 103% | [6] 89% | [7] 84.4% | [8] 84% | [9] 101%
active: [2] 4.05%

— PubChem BioAssay (NCI)
